Screening data deposited in PubChem BioAssay by National Center for Advancing Translational Sciences (NCATS).
FUS suppressor = suppressors of FUS proteinopathy in yeast; actives 0.24% (n = 390,000); Potency, µM (top dose mostly 76.6 µM), usual class: activators; S. cerevisiae FUS-expressing, growth rescue, OD600, 24 h;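 note: plate controls were DMSO vehicle for no effect and reference control for full effect; nearly all actives have a fitted effect of over 55% in size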
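Yeast FUS proteinopathy model; galactose-induced FUS (2%), starting OD 0.005. Cpds in dilution series, 24hr, 30C, 99% humidity. Abs 600 nm growth. Pos ctrl CP55940 (top 92uM final); neg ctrl DMSO.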
Abeta rescue = restores growth of yeast expressing A-beta42 peptide. yeast expressing A-beta42, growth rescue, OD600, 48 h; response scale: 0% DMSO, 100% iron-clioquinol control. Potency, µM (top dose mostly 46.1 µM), hits mostly activators. actives 0.063% (n = 410,000). AID 1347071; note: nearly all actives have a fitted effect of over 55% in size
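Growth rescue measured by 600 nm absorbance after 48 h yeast culture at 30 C with compound. Values normalized between DMSO and an equimolar ferric chloride plus clioquinol control.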
aSyn rescue = rescues yeast growth from alpha-synuclein toxicity. Yeast expressing alpha-synuclein, growth rescue, BacTiter-Glo, 24 h. Potency, µM (highest dose often 46.1 µM), for inactives: at the top dose growth rescue (activation), most hits filed as activators. actives 0.14% (n = 370,000); note: % of control where 0% means no effect; nearly all actives have a fitted effect of over 65% in size
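Rescue of yeast growth: cells expressing toxic alpha-synuclein, induced in galactose at OD600 0.02, incubated with compound 24 h at 30 C. ATP luminescence quantified growth; inhibitors of toxicity appear as activators.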
TDP43 rescue = TDP-43 toxicity inhibition in yeast; TDP-43 expressing yeast growth rescue, BacTiter-Glo, 24 h; Potency, µM (highest dose often 46.1 µM), without a hit: at the top dose growth rescue (activation), hits mostly activators; actives 1.8% (n = 410,000); note: % of control where 0% means no effect; nearly all actives have a fitted effect of over 50% in size
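Luminescence from BacTiter-Glo reports growth of TDP-43-expressing yeast after 24 hr at 30 deg C with compound. Cells were raffinose-pregrown to mid-log, then seeded in galactose medium at OD600=0.02.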
Active calls of the source: *; i = inactive; ? = inconclusive; . = no result given; [ ] = another dose, or the depositor's remark. Only some compounds are listed: those with a hit (about 2.1% of all), similar ones and a draw of the others. Calls come from the whole dose curve; as a rule, active = well fitted curve in the direction sought with a large enough effect; inconclusive = small, poorly fitted or top-dose-only effect, or another doubt; inactive = no such curve, though single readings can be large; an effect the other way counts as inactive or inconclusive. Potency is the fitted concentration of half-maximal effect.

SMILES	FUS suppressor	Abeta rescue	aSyn rescue	TDP43 rescue
COC(=O)c1cc(C(=O)OCC(=O)Nc2ccccc2OC(F)F)cc([N+](=O)[O-])c1	i	i	15%	22µM*
O=C(OC1CC2CCC(C1)[N+]21CCCC1)C(O)(c1ccccc1)c1ccccc1 (stereo unspecified)	i	.	.	.
O=C(NC1CCCCN(Cc2cccc(C(F)(F)F)c2)C1=O)c1ccc(F)c(F)c1 (stereo unspecified)	i	.	.	.
CCc1ccc(C(C)NC(=S)NCc2ccc(F)cc2)cc1 (stereo unspecified)	i	4.5µM*	-9%	27%
O=C(Nc1ccc(F)cc1)N1CCN(c2nc3ccccc3s2)CC1	i	i	8%	9%
Cc1cccc(N2CCN(C(=O)c3cccc(S(=O)(=O)N4CCCCC4)c3)CC2)c1C	i	i	6%	7.1µM*
O=C(Cc1ccc(Cl)cc1)NO	.	.	2%	.
C=CCN1C(=O)[C@@H](CC(=O)NCc2ccc(C)o2)[C@]2(C(=O)OC)CCCCC=C12	i	.	.	.
Cc1ccc(OCCCC(=O)ON=C(N)c2ccccc2C)cc1	i	i	12%	?
Cc1ccc(CN2CCCCC(NC(=O)c3cccc(F)c3)C2=O)cc1 (stereo unspecified)	i	.	.	.
O=c1[nH]nc(CNc2ccc(OC(F)(F)F)cc2)c2ccccc12	i	i	-5%	14µM*
Cc1nc2c(-c3ccc(Cl)cc3)cnn2c(N)c1-c1ccc(F)cc1	i	i	4%	15%
COc1ccc(CCn2c(C)cc(C(=O)CCl)c2C)cc1OC	i	i	-7%	16µM*
CC1CCc2c(c3ccccc3n2C(=O)CCl)C1 (stereo unspecified)	i	i	-13%	2.8µM*
CC(C)c1ccccc1NC(=O)CSc1nnc(COc2ccccc2Cl)o1	i	i	.	20µM*
COCCNc1nc(-c2ccc(Cl)cc2C)c2sccc2n1	i	i	10%	22µM*
CCCCCc1ccc(C2=NNC(=O)CC2)cc1	i	i	14%	13µM*
O=C(Nc1c(Cl)cc([N+](=O)[O-])cc1Cl)c1cc(Cl)ccc1O	.	.	-15%	.
CCC(C)NC(=O)CN1C(=O)C2CCCCN2C(=O)c2ccccc21 (stereo unspecified)	i	.	.	.
CCN(N=O)c1ccc(/C=C/c2ccnc3ccccc23)cc1	.	.	-13%	.
COc1ccc(Cl)cc1NC(=O)c1c(NCc2cccnc2)sc2c1CCC(C)C2 (stereo unspecified)	i	i	.	22µM*
COc1cc2c(C#N)c(N3CCCCC3)nc(N)c2c(N)n1	i	i	8%	?
O=S(=O)(NC1c2cccc3cccc(c23)C1Sc1ncccn1)c1ccccc1 (stereo unspecified)	i	i	9%	22µM*
CC(C)C(c1nnnn1C1CCCC1)N1CCCc2ccccc21 (stereo unspecified)	i	i	3%	16µM*
CCc1ccc2oc(-c3cc(NC(=O)c4cccs4)ccc3Cl)nc2c1	i	i	-8%	18µM*
SMILES	FUS suppressor	Abeta rescue	aSyn rescue	TDP43 rescue
CCCCCCSc1ccc([C@H]2N[C@@](C)(C(=O)OC)[C@H]3C(=O)N(C)C(=O)[C@@H]23)cc1	13µM*	i	?	?
CN(C)c1ccc(CN(Cc2ccco2)C(=O)COc2ccc(F)cc2)cc1	i	i	.	8%
Nc1nc(Nc2ccccc2)nc(C(F)(F)F)n1	i	i	-24%	-1%[1.82 µM]
COc1cc(Nc2ncnc3onc(-c4ccc(Cl)cc4)c23)cc(OC)c1	i	i	0%	17%
COc1ccc2c(c1)CCCN2C(=O)C1CCCN(S(=O)(=O)c2ccc(Br)s2)C1 (stereo unspecified)	i	.	.	.
COc1ccc(OCCn2c(C(C)Oc3ccccc3)nc3ccccc32)cc1 (stereo unspecified)	i	?	.	20µM*
CCOC(=O)C1CCCN(C2CC(=O)N(c3ccc(C(C)C)cc3)C2=O)C1 (stereo unspecified)	i	i	6%	35µM*
COC(=O)[C@]12C[C@H](CC(=O)N3CCOCC3)C(=O)N(Cc3ccc(Cl)cc3Cl)C1=C[C@H](C(C)(C)C)O[C@@H]2C	16µM*	.	.	.
CN(C)S(=O)(=O)c1ccc(N2CCCC2)c(C(=O)N2CCN(S(=O)(=O)c3ccc(F)c(F)c3)CC2)c1	28µM*	i	1%	16%
CCCCN(CCCC)C(=O)c1cc2c(=O)n3cccc(C)c3nc2s1	?	i	.	22µM*
Cc1cc(C)c2ccc(NN)nc2c1O	i	i	-2%	5%
CC(C)c1ccc(C(=O)CSc2n[nH]c(-c3ccncc3)n2)cc1	i	i	15%	35µM*
CC(C)[C@@H]1Cc2[nH][nH]c(=O)c2[C@H](c2ccc(F)cc2)O1	i	i	-9%	11µM*
CCOc1ccc(CNC(=O)c2ccc(Sc3ccc(C)cc3)c(NC(C)=O)c2)cc1OC	?	i	5%	?
Cc1cc(NC(=O)c2ccc(NS(=O)(=O)c3ccc(F)cc3)cc2)no1	i	.	.	.
COc1ccc(CNC(=O)COc2ccc(C(=O)c3ccc(F)cc3)cc2)cc1	i	i	-10%	22%
Cc1ccc(Nc2nc(Nc3ccc(C)c(C)c3)nc(N3CCOCC3)n2)cc1C	i	i	.	16%
Cc1c(C(=O)NCc2ccccc2Cl)sc2ncnc(N(C)C3CCCCC3)c12	i	i	.	?
c1coc(-c2cc3nc(NCc4ccc5c(c4)OCO5)ccn3n2)c1	i	i	6%	18µM*
COc1ccc(S[C@]2(C(=O)N3CCOCC3)CC(=O)N(C(=O)CCc3ccccc3)[C@@H]2c2ccc(OC)cc2)cc1	i	.	.	.
O=C(Nc1cc(S(=O)(=O)N2CCOCC2)ccc1N1CCCC1)c1cc2c(s1)CCCC2	i	.	.	.
Cc1ccc(N=Cc2ccc[nH]2)c(O)c1	35µM*	i	-2%	-23%
CCOC(=O)[C@@]12CCC3=C1N(CCC3)C(=O)[C@H](CC(=O)N1CCN(C(=O)C3CC3)CC1)C2	i	.	.	.
COC(=O)CCC1NC(=O)C(Cc2c[nH]c3ccccc23)NC(=O)C2CC(=O)OC(C)C(NC(=O)C(C)NC(=O)C3CCCN3C(=O)C3CCCN3C(=O)C(C)NC(C)=O)C(=O)NC(CC(C)C)C(=O)NC(CCCCNC(=O)CCC(C(=O)NC(Cc3ccc(O)cc3)C(=O)O)NC1=O)C(=O)NC(Cc1c[nH]c3ccccc13)C(=O)N1CCCC1C(=O)NC(CO)C(=O)N2 (stereo unspecified)	i	.	.	.
Cc1ccccc1CNC(=O)C1CCC(CNS(=O)(=O)c2cccc3cccnc23)CC1 (stereo unspecified)	i	.	.	.
Cc1ccc2c(c1)C(=O)N1[C@H]3c4cc(Cl)ccc4OC[C@@H]3[C@H](c3ccccc3)[C@]1(C)C(=O)N2	i	i	-13%	-15%
O=C(Nc1nnc(-c2ccco2)o1)c1ccc(Cl)cc1	i	?	11µM*	?
CCOC(=O)NCc1ccc(Cl)c(Cl)c1	i	i	8%	18µM*
CCN(C(=O)/C=C/c1ccc(OC)cc1)C1CCS(=O)(=O)C1 (stereo unspecified)	i	i	-2%	0%
O=C(Nc1ccc(OC(F)(F)F)cc1)Nc1c(-c2ccccc2)nc2ncccn12	i	.	.	.
